MCL1 BIM primary: disrupts human MCL1 binding to BIM-BH3 peptide; Q07820; GST-MCL1 / FITC-Bim-BH3 fluorescence polarization; inhibition, % at 10.9 µM; hit rate 0.68% among 320,000;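 active = inhibition above the mean inhibition of all tested compounds plus 3 SD, set per campaign, cut at about 40% in these data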;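 note: higher means more loss of mP so more displacement of Bim peptide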
Target sequence (Q07820 whole entry, looked up): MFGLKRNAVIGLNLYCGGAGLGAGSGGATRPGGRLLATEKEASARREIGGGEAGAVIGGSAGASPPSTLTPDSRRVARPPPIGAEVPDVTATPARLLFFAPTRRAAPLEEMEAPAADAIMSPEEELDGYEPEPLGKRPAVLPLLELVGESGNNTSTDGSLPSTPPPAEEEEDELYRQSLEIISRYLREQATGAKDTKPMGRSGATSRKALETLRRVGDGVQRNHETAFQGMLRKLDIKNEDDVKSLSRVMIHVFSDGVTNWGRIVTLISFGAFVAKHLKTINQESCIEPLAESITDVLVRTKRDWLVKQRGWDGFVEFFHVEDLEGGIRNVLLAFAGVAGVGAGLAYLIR
EBV gp42 inh: EBV gp42 inhibition; Fluorescence polarization binding assay, mP read-out; inhibition, % (tested at 21.74 µM); hit rate 0.42% among 220,000; in the data active = inhibition above about 50%
GLD-1 TGE inh: GLD-1-TGE RNA interaction inhibition (C. elegans); inhibition, % at 5.96 µM; hit rate 0.44% among 320,000; purified GLD-1 + fluorescein TGE RNA, fluorescence polarization; Q17339; AID 2280;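 active = percent inhibition above a per-plate cutoff, the plate mean of test compounds plus 3 SD, cut at about 30% in these data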
BCLXL inh: inhibitors of human Bcl-xL | Q07817 | GST-Bcl-xL / FITC-Bim BH3 peptide fluorescence polarization | inhibition, % at 10.9 µM | hit rate 0.7% among 320,000;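 active = inhibition above the mean of all tested compounds plus 3 SD, cutoff set per campaign, cut at about 30% in these data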;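 note: inhibitors lower millipolarization by displacing the labeled peptide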
Target sequence (Q07817 whole entry, looked up): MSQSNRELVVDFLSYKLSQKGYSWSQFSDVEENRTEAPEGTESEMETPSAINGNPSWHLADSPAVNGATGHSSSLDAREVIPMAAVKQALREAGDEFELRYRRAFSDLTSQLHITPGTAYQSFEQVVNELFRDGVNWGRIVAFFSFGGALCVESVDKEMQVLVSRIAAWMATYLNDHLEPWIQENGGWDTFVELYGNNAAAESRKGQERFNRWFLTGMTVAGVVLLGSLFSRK
MEX-5 binding: C. elegans MEX-5 TCR-2 RNA binding activity. MEX-5/FITC-TCR2 RNA binding, fluorescence polarization; stronger effect = lower value. activity score (negative = inhibition of binding), % at 10 µM. hit rate 0.38% among 300,000;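 active = inhibition past about -25% in most replicates, and total fluorescence under double the plate's negative control median, limit read from the data; inconclusive = replicates evenly split on the limit, or fluorescence at least double controls; inactive = too little inhibition in most replicates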
Bcl-xL conf: counter-screen for MCL1 inhibitors: confirmation of human Bcl-xL inhibitors | AID 2166 | shares compounds with MCL1 BIM primary | hit rate 54% among 1,700 | GST-Bcl-xL / FITC-Bim BH3 peptide FP binding | inhibition, % at 10.9 µM;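 active = inhibition above a cutoff equal to the mean inhibition of all tested compounds plus 3 SD, cut at about 30% in these data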
MCL1 BIM confirm: MCL1-BIM-BH3 interaction inhibition, confirmation; shares compounds with MCL1 BIM primary; inhibition, % at 10.9 µM; AID 2168; GST-MCL1 / FITC-Bim-BH3 fluorescence polarization; hit rate 61% among 1,700;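 active = inhibition above the average of all tested compounds plus 3 SD, cut at about 40% in these data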
Large screens that a line does not name were inactive (follow-up assays come after a bar, where shown). Rows were chosen to be rich in hits. Some 1.3% of all compounds tested hit in one or more screens of this group.

CN=C1S/C(=C/c2cn(CC(=O)OC)c3ccccc23)C(=O)N1C	none
O=C(CN(Cc1ccccc1)S(=O)(=O)c1ccc(F)cc1)NCc1ccccn1	none (no result: EBV gp42 inh)
CCC/C(C(=O)NCCO)=C1/c2ccccc2C(=O)N1c1ccccc1	none (no result: MCL1 BIM primary, EBV gp42 inh, BCLXL inh, MEX-5 binding)
COC1CCN(Cc2c(C(=O)N3CCN(C4CCCCC4)CC3)nc3ccccn23)CC1	MCL1 BIM primary 49, BCLXL inh 43 (no result: EBV gp42 inh) | Bcl-xL conf inactive | MCL1 BIM confirm inactive
CCN1CCN(c2cc(N3CCN(C(=O)c4ccco4)CC3)c3c4c(onc24)-c2ccccc2C3=O)CC1	MCL1 BIM primary 103, BCLXL inh 92 (no result: EBV gp42 inh) | Bcl-xL conf 52 | MCL1 BIM confirm inactive
O=C(O)CCCCC1CCSS1 (stereo unspecified)	MCL1 BIM primary 102, EBV gp42 inh 102, MEX-5 binding inconclusive | Bcl-xL conf inactive | MCL1 BIM confirm 104
c1ccc2c(c1)CCCN2Cc1nnnn1CC1CCCO1 (stereo unspecified)	MCL1 BIM primary 196, EBV gp42 inh 71, GLD-1 TGE inh 107, BCLXL inh 162 | Bcl-xL conf 102 | MCL1 BIM confirm 124
COc1ccc2c(c1)c1nc3ccccc3nc1n2Cc1ccc(OC)c(OC)c1	MCL1 BIM primary 55, EBV gp42 inh 59, GLD-1 TGE inh 52, BCLXL inh 50, MEX-5 binding -26 | Bcl-xL conf 60 | MCL1 BIM confirm 62
Cc1nn(C)c(C)c1N1C(=O)c2cccc3c(N)ccc(c23)C1=O	MCL1 BIM primary active, EBV gp42 inh 169, GLD-1 TGE inh active, BCLXL inh active (no result: MEX-5 binding) | Bcl-xL conf active | MCL1 BIM confirm active
CC1CC(C)CN(C(=O)CCNC(=O)c2ccccc2Cl)C1 (stereo unspecified)	none (no result: MCL1 BIM primary, EBV gp42 inh, GLD-1 TGE inh, BCLXL inh)
CC1CCCC(N2CCN(C(=O)c3ccc([N+](=O)[O-])cc3)CC2)C1 (stereo unspecified)	none (no result: MCL1 BIM primary, EBV gp42 inh, GLD-1 TGE inh, BCLXL inh)
O=C(COC(=O)C1CCN(c2ccc(C(F)(F)F)cn2)CC1)Nc1ccc(Cl)cc1	none (no result: EBV gp42 inh)
C=CCSC1=N/C(=C\C=C\c2ccco2)C(=O)S1	MCL1 BIM primary 47 | Bcl-xL conf inactive | MCL1 BIM confirm inactive
CN(C)c1ccc(NC2=C(Cl)C(=O)c3ccccc3C2=O)cc1	MCL1 BIM primary 41 | Bcl-xL conf 32 | MCL1 BIM confirm inactive
COC(=O)c1c(Cl)c2n3ccccc3c(C)c(-c3ccccc3)c-2c1C(=O)OC	MCL1 BIM primary active, EBV gp42 inh 97, GLD-1 TGE inh 179, BCLXL inh 172, MEX-5 binding -41 | Bcl-xL conf 37 | MCL1 BIM confirm inactive
O=C(N/N=C/c1cc(Cl)cc(Cl)c1O)c1ccncc1	MCL1 BIM primary 56, EBV gp42 inh 57, GLD-1 TGE inh 67, BCLXL inh 72 | Bcl-xL conf 67 | MCL1 BIM confirm 67
CC(=NCCN1CCN(C(=S)Nc2ccccc2)CC1)C1=C(O)CC(C)(C)CC1=O	none
O=C(N/N=C\c1cc(Br)c(Br)o1)c1cncc(Br)c1	none
O=C(NCC(=O)N1CCN(c2ccccc2)CC1)c1cccs1	none (no result: EBV gp42 inh)
CN(C)C(=O)N1CCN(C(=O)N2CCOCC2)CC1	MCL1 BIM primary 139, GLD-1 TGE inh 101, BCLXL inh 158 | Bcl-xL conf inactive | MCL1 BIM confirm inactive
Cc1cc2ccccc2n1CCNC(=O)C(C)C	MCL1 BIM primary 84, GLD-1 TGE inh 96, BCLXL inh 76 | Bcl-xL conf inactive | MCL1 BIM confirm inactive
O=C(O)C1CCCCC1C(=O)Nc1cc(C(F)(F)F)ccc1Cl (stereo unspecified)	none
NC(=O)c1c(NC(=O)C2CCCO2)sc2c1CCCCC2 (stereo unspecified)	MCL1 BIM primary 43, BCLXL inh 33 | Bcl-xL conf inactive | MCL1 BIM confirm inactive
Cc1nc2c3ccccc3[nH]c(=O)n2n1	none
Cc1ccc(-c2cc(-c3ccc(F)cc3)c(C#N)c(N)n2)o1	none
CCc1cc[n+](-c2nc3ccccc3nc2[N-]S(=O)(=O)c2ccc(Br)s2)cc1	MCL1 BIM primary 94, EBV gp42 inh 58, BCLXL inh 83, MEX-5 binding inconclusive | Bcl-xL conf 71 | MCL1 BIM confirm 87
CCCCC1NC(=S)N(C2CCCCC2)C1=O (stereo unspecified)	none
CCOc1cc(/C=C2\CCCc3c2nc2ccccc2c3C(=O)O)ccc1OC	MCL1 BIM primary 166, GLD-1 TGE inh 145, BCLXL inh 143 (no result: EBV gp42 inh) | Bcl-xL conf inactive | MCL1 BIM confirm inactive
Cn1cc(/C=C2\SC(=O)NC2=S)c2ccccc21	MCL1 BIM primary 60, EBV gp42 inh 72, BCLXL inh 62 | Bcl-xL conf 74 | MCL1 BIM confirm 82
COc1ccc(NC(=O)C2CCCN(C(=O)Nc3ccc(F)cc3)C2)cc1 (stereo unspecified)	none (no result: EBV gp42 inh)
Cc1ccc2nc(N3CCN(c4ccccc4)CC3)c(C=O)c(=O)n2c1	none
O=C(CCCn1c(=O)c2ccccc2n(CC(=O)N2CCN(c3ccccc3)CC2)c1=O)NCc1ccco1	none
COc1ccc(NC(=O)COC(=O)CCNS(=O)(=O)c2ccc(Cl)cc2)cc1	none
COC(=O)\C(C(C)=O)=C(/C=C/C=C/C=C/N(C)C)N(C)C	MCL1 BIM primary 50 (no result: MEX-5 binding) | Bcl-xL conf inactive | MCL1 BIM confirm inactive
Cc1nc2ccccc2n2c(O)c(CC(=O)O)cc12	MCL1 BIM primary active, EBV gp42 inh 129.1, GLD-1 TGE inh 136.6, BCLXL inh active, MEX-5 binding inconclusive | Bcl-xL conf 189.5 | MCL1 BIM confirm active
O=C(Nc1nc(-c2ccco2)c(-c2ccco2)s1)c1cnccn1	MCL1 BIM primary 102, BCLXL inh 33 (no result: EBV gp42 inh) | Bcl-xL conf inactive | MCL1 BIM confirm inactive
CCCCC1=CC2=C(c3ccco3)C(=O)C(C)(OC(=O)c3ccc(OC)cc3)C(=O)C2=CN1c1ccccc1 (stereo unspecified)	MCL1 BIM primary 50, GLD-1 TGE inh 44, BCLXL inh 49 | Bcl-xL conf inactive | MCL1 BIM confirm inactive
CCc1nn2c(=O)cc(COc3ccc(/C=C4\C(=N)N5N=C(CC(C)C)SC5=NC4=O)cc3)nc2s1	none
Cc1ccc(CNC(=O)c2ccc(NS(=O)(=O)c3cccs3)cc2)cc1	none (no result: EBV gp42 inh)
Cc1ccccc1OCC(=O)OCC(=O)Nc1ncc(Cl)c(C)c1Cl	MCL1 BIM primary 41 (no result: EBV gp42 inh, MEX-5 binding) | Bcl-xL conf inactive | MCL1 BIM confirm 47
CC(=O)Nc1ccc(NC2=C(Cl)C(=O)c3ccccc3C2=O)cc1	none (no result: MCL1 BIM primary, GLD-1 TGE inh, BCLXL inh)
CCN1C(=O)c2cccc3c(N)ccc(c23)C1=O	MCL1 BIM primary active, GLD-1 TGE inh active, BCLXL inh active, MEX-5 binding inconclusive (no result: EBV gp42 inh) | Bcl-xL conf active | MCL1 BIM confirm active
COc1cccc(C(c2c(N)[nH]c(=S)[nH]c2=O)c2c(N)[nH]c(=S)[nH]c2=O)c1	none
O=C(c1ccc(Cl)cc1)[C@@H]1[C@@H]2C(=O)N(c3ccc(Cl)cc3)C(=O)[C@@H]2C2c3ccccc3C=NN21 (stereo partly specified)	none
O=C(OCCOc1ccc(Br)cc1)c1ccc(Cl)c(S(=O)(=O)N2CCOCC2)c1	none (no result: EBV gp42 inh)
Cc1cc(-c2ccccc2)[nH]c(=O)c1C#N	none
COc1cccc2c(=O)c3cccc(N)c3[nH]c12	MCL1 BIM primary 87, BCLXL inh 63 | Bcl-xL conf 44 | MCL1 BIM confirm 42
